FXIa inh mix – FXIa protease inhibitors in compound pools, primary screen, biochemical, 10-compound mixtures | Coagulation factor XI (Homo sapiens), P03951 | hit rate 0.19% among 62,000 | inhibition, % at 5 µM | purified FXIa, fluorogenic substrate, pooled mixtures;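 also: each value is inhibition by a whole ten-compound pool holding the compound; 0% = enzyme with no mixture and 100% = wells lacking enzyme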
Target sequence (P03951 19-387 limits assumed): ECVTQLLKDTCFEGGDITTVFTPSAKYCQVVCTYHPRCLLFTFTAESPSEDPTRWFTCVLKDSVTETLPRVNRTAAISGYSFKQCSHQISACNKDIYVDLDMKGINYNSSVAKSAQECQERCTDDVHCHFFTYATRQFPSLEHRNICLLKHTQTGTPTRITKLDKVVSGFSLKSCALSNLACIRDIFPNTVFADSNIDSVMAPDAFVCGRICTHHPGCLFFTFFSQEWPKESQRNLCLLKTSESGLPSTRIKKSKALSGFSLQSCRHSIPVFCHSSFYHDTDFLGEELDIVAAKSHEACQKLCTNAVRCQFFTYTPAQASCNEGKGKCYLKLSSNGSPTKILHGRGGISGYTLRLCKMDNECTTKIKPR
Target sequence (P03951 388-625 limits assumed): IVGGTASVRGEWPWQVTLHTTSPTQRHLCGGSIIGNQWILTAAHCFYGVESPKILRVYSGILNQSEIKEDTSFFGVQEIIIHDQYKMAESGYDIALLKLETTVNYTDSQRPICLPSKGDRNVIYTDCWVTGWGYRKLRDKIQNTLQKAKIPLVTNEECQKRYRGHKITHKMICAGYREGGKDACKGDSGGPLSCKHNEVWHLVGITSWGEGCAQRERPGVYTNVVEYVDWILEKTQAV
JNK3 blocker – JNK3 kinase activity inhibitors, primary screen, biochemical, human, purified enzyme; Mitogen-activated protein kinase 10 (Homo sapiens), P53779; HTS; inhibition, % at 8 µM; hit rate 0.61% among 60,000; in the data active = inhibition above about 17%;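 also: 0% = DMSO and 100% = reference inhibitor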
Her2 expr inh – inhibitors of Her2 protein expression, primary screen, SKBR-3 cells, AlphaScreen, 66K library | SKBR-3 HER2 protein level, 18-24 h; hits give low values | AID 645, 2007 | HER2 level % of control, % at 10 µM | hit rate 0.69% among 65,000;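 active = HER2 level under 5% of the carrier-only control; inconclusive = no clear call, values can overlap the other calls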;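 also: 100% = DMSO carrier and 0% = 500 nM PU-H71 HSP90 inhibitor; lower value means stronger loss of Her2 protein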
M1 antag – antagonists of rat M1 muscarinic receptor; Muscarinic acetylcholine receptor M1 (Rattus norvegicus), P08482; CHO-M1 cells, Fluo-4 calcium, ACh EC80 antagonist mode; hits give low values; B-score at 10 µM; hit rate 3.4% among 64,000; AID 628, 2007;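 active = calcium fluorescence response, raw or row-and-column corrected B-score, differing from the plate sample mean either way at a set confidence level, mostly lower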
FXIIa mix inh – human factor XIIa inhibitors, primary screen, biochemical, pooled compound mixtures, fluorogenic substrate | purified FXIIa | inhibition, % at 5 µM | hit rate 0.2% among 62,000;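 also: 0% = enzyme without compound and 100% = no enzyme blank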
M1 agonist – M1 muscarinic receptor agonists, primary screen, CHO-M1 cells, Fluo-4 calcium, agonist mode. Muscarinic acetylcholine receptor M1. Fluo-4 calcium fluorescence; hits give high values. B-score at 10 µM. hit rate 3% among 64,000;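 active = fluorescence rise, raw or as B-score row- and column-corrected plate score, outside the 99.7% band of its plate's samples, either direction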
M1 agonist conf – rat M1 muscarinic receptor agonists, confirmation, CHO-M1 cells, Fluo-4 calcium, duplicate retest | shares compounds with M1 agonist | Fluo-4 calcium fluorescence, agonist mode; actives lie on both sides | fluorescence change (max-min) at 10 µM | hit rate 19% among 1,700 | AID 1488, 2009;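 active = fluorescence change differs from the solvent-only DMSO control mean at a set confidence level in both duplicate runs; inconclusive = differs from solvent-only control mean in just one of two runs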;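 also: an EC20 dose of acetylcholine follows compound addition during the same imaging run; raw fluorescence intensity difference in instrument units with no normalization to controls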
M4 ag counter – agonist activity at rat M4 receptor, confirmation, counter-screen for M1 allosteric modulator project, cell-based, agonist mode | fluorescence change (max-min) at 10 µM | shares compounds with M1 agonist | hit rate 9% among 1,700 | CHO M4/Gqi5 cells, Fluo-4 calcium fluorescence; actives lie on both sides;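 active = fluorescence change differing from the plate's solvent-only control wells at 99.7% confidence in both duplicates, whether higher or lower; inconclusive = differs from solvent controls in only one of two duplicates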
* = called active by the depositor; ? = inconclusive; . = no result shown. Shown are actives, neighbours in structure and some others; about 6.9% of the full set was active somewhere. Rule as the data show it, unless noted: active = inhibition above about 20% (passing the limit was not always enough); inactive = the rest.

SMILES | FXIa inh mix | JNK3 blocker | Her2 expr inh | M1 antag | FXIIa mix inh | M1 agonist | M1 agonist conf | M4 ag counter
CCCCCc1c(C)nc(Nc2nc(C)c3cc(OC)ccc3n2)[nH]c1=O | 5 | -5 | 102 | 0.071 | 6 | 0.62 | . | .
O=C(CN(CCc1ccccc1)C(=O)Cn1nnc(-c2cccs2)n1)NCc1ccco1 | 0 | -3 | 89 | 0.19 | 21 | -0.014 | . | .
O=C(Nc1ccc(S(=O)(=O)N2CCOCC2)cc1)C1COc2ccccc2O1 (stereo not given) | -3 | . | 86 | -0.85 | 5 | 8.7* | ? | -66*
CCN(CC)CCN1C(=O)c2ccccc2NC1c1cccc(F)c1 (stereo not given) | -7 | 0 | 102 | -1.6 | -9 | -0.68 | . | .
O=C(CN(Cc1ccccc1Cl)C(=O)Cn1nnc(-c2cccs2)n1)NCC1CCCO1 (stereo not given) | 1 | 0 | 74 | -1.3 | 6 | 7.7* | -12 | -15
CCOC(=O)C(CC)n1cnc2c(cnn2-c2ccc(Cl)cc2)c1=O (stereo not given) | 7 | -1 | 108 | -6.2* | 12 | 55* | 2.9 | -21
COc1ccc2ccccc2c1/C=N/O | 6 | 0 | 98 | -1.3 | 7 | 5.6* | ? | -71*
Cc1nn(-c2ccccc2)c(C)c1C(=O)OCC(=O)c1c(N)n(CC(C)C)c(=O)n(C)c1=O | 8 | 1 | 92 | -1.2 | 10 | 4.1* | -6.6 | -53
Cc1c(C(=O)OCCOC(C)C)[nH]c2c1C(=O)CC(c1ccco1)C2 (stereo not given) | 14 | 2 | 42 | -2* | -3 | 6.7* | ? | -80*
COC(=O)c1cc(NC(=O)C2COc3ccccc3O2)ccc1Cl (stereo not given) | 3 | -3 | 74 | -0.6 | 2 | 5.7* | -17 | -33
CN1C=CC2=C(C#N)C(N)C(C#N)(C#N)C(c3ccccc3)C2C1 (stereo not given) | 2 | . | 86 | -0.34 | 8 | 34* | 187* | 179*
Cc1ccc2oc(=O)c3cnn(CC(=O)N(CCCN4CCOCC4)Cc4ccco4)c3c2c1 | 4 | 3 | 105 | -0.61 | 2 | 0.91 | . | .
CCCCCCOC(=O)C(C#N)c1nc2ccccc2nc1N1CCN(C)CC1 (stereo not given) | 1 | -6 | -4.8* | 1.9* | 12 | 5.1* | -13 | ?
CCOC(=O)N1CCC(NS(=O)(=O)c2cc(Br)cc3c2N(C(=O)CC)CC3)CC1 | 5 | . | 78 | 0.58 | 1 | 1.1 | . | .
O=C(NCCCN1CCOCC1)NC12CC3CC(CC(C3)C1)C2 | 8 | 5 | 91 | 0.022 | -15 | 0.54 | . | .
CC1CCCC(NC(=O)CN(C)S(=O)(=O)c2cccc3cccnc23)C1C (stereo not given) | 3 | -5 | 123 | 0.64 | 15 | 0.032 | . | .
COc1ccc(N(C)S(=O)(=O)c2cccc3cccnc23)c(OC)c1 | 3 | 0 | 86 | -1.2 | 3 | 5.2* | ? | -61
CC(CN1CCOCC1)(NS(=O)(=O)c1ccccc1)c1ccccc1 (stereo not given) | 0 | 4 | 114 | -0.089 | 7 | 18* | ? | -37
Cc1ccc(NC(=O)C2CCN(C(=O)NC3CCCCC3)CC2)cc1Cl | -3 | -4 | 94 | 0.23 | 3 | -0.33 | . | .
CCCCOC(=O)CCc1nc2ccccc2[nH]1 | 3 | 3 | 92 | 0.34 | 10 | 3.6* | -14 | -44
COc1ccc(S(=O)(=O)NCCCCNS(=O)(=O)c2ccc(OC)cc2)cc1 | 8 | 2 | 89 | -2.2 | -33 | -4.2* | -19 | -23
Cc1ccsc1-c1nc(CSCC(=O)NCc2ccc3c(c2)OCO3)c(C)o1 | 1 | 1 | 77 | -1.4 | 5 | -0.036 | . | .
COCCn1nnnc1C(c1cccc(OC)c1OC)N1CCN(C2CCCCC2)CC1 (stereo not given) | 10 | -10 | 89 | 0.42 | -1 | 18* | ? | -51
CCOC(=O)C1CCN(CC(=O)Nc2c(C(=O)OC)[nH]c3ccc(Cl)cc23)CC1 | -17 | -8 | 81 | -0.2 | 6 | 0.37 | . | .
CC(C)N(C(=O)NC(=O)NCC1CCCO1)S(C)(=O)=O (stereo not given) | 4 | -3 | 79 | 0.44 | 9 | 0.27 | . | .
SMILES | FXIa inh mix | JNK3 blocker | Her2 expr inh | M1 antag | FXIIa mix inh | M1 agonist | M1 agonist conf | M4 ag counter
CN1C(=O)CSc2ccc(NC(=O)N3CCc4ccccc43)cc21 | -8 | 2 | 167 | -0.66 | -7 | 2.8* | -24 | -48
Cc1ccc(NC2=Nc3ccccc3CS2)cc1 | 5 | 0 | 88 | 0.46 | 4 | -0.16 | . | .
Cc1ccc(N(C(C)C(=O)N2CCC(C)CC2)S(C)(=O)=O)cc1C (stereo not given) | 6 | -1 | 116 | -0.16 | -2 | 2.5* | -6.7 | -15
Cc1cccc(N2CCN(C(=O)C3CCN(c4nnc(-n5cccc5)s4)CC3)CC2C)c1 (stereo not given) | -2 | 1 | 90 | -1.6 | 8 | 16* | ? | -48
CCOC(=O)c1c(C)oc2c1c(C(c1ccncc1)N1CCOCC1)c(O)c1ccccc12 (stereo not given) | 5 | 0 | -12* | 0.011 | -2 | 3* | ? | -50
C=CCn1c(/N=C/c2ccc(N(C)C)cc2)nc2ccccc21 | -4 | -6 | 78 | -1.2 | 4 | 15* | 118* | 114
c1ccc(N2CCN(c3nc4ccccc4n4nnnc34)CC2)cc1 | 7 | 3 | 86 | 0.11 | 8 | 17* | ? | ?
COc1ccc(C)cc1NC(=O)CSc1nnnn1Cc1ccccc1 | 0 | -4 | 95 | 0.98 | 4 | 0.049 | . | .
O=C(C1CCN(c2nnc(-n3cccc3)s2)CC1)N1CCN(Cc2ccc3c(c2)OCO3)CC1 | -2 | -1 | 93 | -1.3 | 0 | -2.6* | -12 | -62
CCCCN1CCc2c([nH]c3ccc(C)cc23)C1=O | -4 | -6 | 63 | -0.076 | 2 | 3.5* | -12 | ?
O=C(c1nn2c(C(F)(F)F)cc(-c3ccco3)nc2c1Br)N1CCCc2ccccc21 | 4 | -7 | 49 | 1.6 | 14 | 0.042 | . | .
O=C(O)CCC(=O)N1CCc2cc(S(=O)(=O)NC3CCCC3)ccc21 | 9 | -5 | 136 | . | -9 | -0.77 | . | .
O=C(Nc1ccc(N2CCN(C(=O)c3ccco3)CC2)c(Cl)c1)c1c(F)c(F)c(F)c(F)c1F | 1 | 4 | 32 | -0.34 | -1 | 2.4 | . | .
